# Source: publication PMC5540273 (PLoS ONE, 2017)
# “And” between values parts separate entries of the source, which are not always exact repeats. Identical values can stand only once. Like-named read-outs stand apart in the source and are kept apart here.
# Assays:
# SGK = settings: concentration: 1 μM, replicates: in singlicate, n = 1
# SIK2 = settings: concentration: 1 μM, replicates: in singlicate, n = 1
# SIK = settings: concentration: 1 μM, replicates: in singlicate, n = 1
# SLK = settings: concentration: 1 μM, replicates: in singlicate, n = 1
# SNARK = test system: T1, SNARK; settings: concentration: 1 μM, replicates: in singlicate, n = 1
# T1 construct: gene NUAK2
# SNRK = settings: concentration: 1 μM, replicates: in singlicate, n = 1
# SRC = settings: concentration: 1 μM, replicates: in singlicate, n = 1
# SRMS = settings: concentration: 1 μM, replicates: in singlicate; n = 1
# SRPK1 = settings: concentration: 1 μM, replicates: in singlicate, n = 1
# SRPK2 = settings: concentration: 1 μM, replicates: in singlicate, n = 1
# SRPK3 = settings: concentration: 1 μM, replicates: in singlicate, n = 1
# STK16 = settings: concentration: 1 μM, replicates: in singlicate, n = 1
# STK33 = settings: concentration: 1 μM, replicates: in singlicate, n = 1
# STK35 = settings: concentration: 1 μM, replicates: in singlicate; n = 1
# STK36 = settings: concentration: 1 μM, replicates: in singlicate; n = 1
# STK39 = settings: concentration: 1 μM, replicates: in singlicate, n = 1
# SYK = settings: concentration: 1 μM, replicates: in singlicate, n = 1
# SgK110 = settings: concentration: 1 μM, replicates: in singlicate; n = 1
# TAK1 = test system: T2, TAK1; settings: concentration: 1 μM, replicates: in singlicate, n = 1
# T2 construct: gene MAP3K7
# TAOK1 = settings: concentration: 1 μM, replicates: in singlicate, n = 1
# 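Further: KINOMEscan kinase panel screen.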
smiles,measurement,setting,value
O=C1NC(=O)C(N2CCc3ccccc32)=C1c1cccc(Cl)c1 [SB-408010],%Inh,SGK,0%
same,%Inh,SIK2,0%
same,%Inh,SIK,12%
same,%Inh,SLK,26%
same,%Inh,SNARK,2%
same,%Inh,SNRK,0%
same,%Inh,SRC,10%
same,%Inh,SRMS,0%
same,%Inh,SRPK1,14%
same,%Inh,SRPK2,9%
same,%Inh,SRPK3,31%
same,%Inh,STK16,26%
same,%Inh,STK33,0%
same,%Inh,STK35,19%
same,%Inh,STK36,16%
same,%Inh,STK39,54%
same,%Inh,SYK,0%
same,%Inh,SgK110,1%
same,%Inh,TAK1,21%
same,%Inh,TAOK1,0%
O=c1cc(N2CCOCC2)nc2n(Cc3cccc(F)c3)ccn12 [GSK2297430],%Inh,SGK,0%
same,%Inh,SIK2,2%
same,%Inh,SIK,4%
same,%Inh,SLK,18%
same,%Inh,SNARK,0%
same,%Inh,SNRK,0%
same,%Inh,SRC,12%
same,%Inh,SRMS,0%
same,%Inh,SRPK1,23%
same,%Inh,SRPK2,0%
same,%Inh,SRPK3,7%
same,%Inh,STK16,14%
same,%Inh,STK33,0%
same,%Inh,STK35,18%
same,%Inh,STK36,0%
same,%Inh,STK39,0%
same,%Inh,SYK,11%
same,%Inh,SgK110,0%
same,%Inh,TAK1,0%
same,%Inh,TAOK1,0%
NS(=O)(=O)c1cccc(-c2ccc3nccc(-c4cccc(S(N)(=O)=O)c4)c3c2)c1 [GW867253],%Inh,SGK,9%
same,%Inh,SIK2,1%
same,%Inh,SIK,0%
same,%Inh,SLK,0%
same,%Inh,SNARK,0%
same,%Inh,SNRK,0%
same,%Inh,SRC,0%
same,%Inh,SRMS,27%
same,%Inh,SRPK1,0%
same,%Inh,SRPK2,0%
same,%Inh,SRPK3,23%
same,%Inh,STK16,12%
same,%Inh,STK33,0%
same,%Inh,STK35,0%
same,%Inh,STK36,0%
same,%Inh,STK39,0%
same,%Inh,SYK,1%
same,%Inh,SgK110,0%
same,%Inh,TAK1,6%
same,%Inh,TAOK1,2%
COc1cc(Nc2nccc(N3CCC(NC(=O)c4cccc(NC(C)=O)c4)C3)n2)cc(OC)c1OC (centres unmarked) [GSK1379754],%Inh,SGK,0%
same,%Inh,SIK2,12%
same,%Inh,SIK,10%
same,%Inh,SLK,32%
same,%Inh,SNARK,57%
same,%Inh,SNRK,0%
same,%Inh,SRC,25%
same,%Inh,SRMS,0%
same,%Inh,SRPK1,61%
same,%Inh,SRPK2,0%
same,%Inh,SRPK3,16%
same,%Inh,STK16,64%
same,%Inh,STK33,2%
same,%Inh,STK35,0%
same,%Inh,STK36,0%
same,%Inh,STK39,0%
same,%Inh,SYK,39%
same,%Inh,SgK110,2%
same,%Inh,TAK1,0%
same,%Inh,TAOK1,0%
Cc1nnc(-c2ccc3ncc(-c4ccc(S(C)=O)cc4)n3c2)o1 (centres unmarked),%Inh,SGK,0%
same,%Inh,SIK2,0%
same,%Inh,SIK,9%
same,%Inh,SLK,14%
same,%Inh,SNARK,0%
same,%Inh,SNRK,2%
same,%Inh,SRC,0%
same,%Inh,SRMS,0%
same,%Inh,SRPK1,0%
same,%Inh,SRPK2,0%
same,%Inh,SRPK3,0%
same,%Inh,STK16,0%
same,%Inh,STK33,1%
same,%Inh,STK35,1%
same,%Inh,STK36,9%
same,%Inh,STK39,25%
same,%Inh,SYK,0%
same,%Inh,SgK110,0%
same,%Inh,TAK1,8%
same,%Inh,TAOK1,0%
CCCCCc1nc2c(N)ncnc2n1CCCCC [SKF-97255],%Inh,SGK,0%
same,%Inh,SIK2,1%
same,%Inh,SIK,8%
same,%Inh,SLK,8%
same,%Inh,SNARK,0%
same,%Inh,SNRK,0%
same,%Inh,SRC,14%
same,%Inh,SRMS,25%
same,%Inh,SRPK1,0%
same,%Inh,SRPK2,11%
same,%Inh,SRPK3,0%
same,%Inh,STK16,9%
same,%Inh,STK33,0%
same,%Inh,STK35,0%
same,%Inh,STK36,0%
same,%Inh,STK39,7%
same,%Inh,SYK,20%
same,%Inh,SgK110,3%
same,%Inh,TAK1,0%
same,%Inh,TAOK1,0%
O=C(NOCC1CC1)c1ccc(F)c(F)c1Nc1ccc(I)cc1Cl,%Inh,SGK,0%
same,%Inh,SIK2,0%
same,%Inh,SIK,1%
same,%Inh,SLK,0%
same,%Inh,SNARK,0%
same,%Inh,SNRK,0%
same,%Inh,SRC,0%
same,%Inh,SRMS,0%
same,%Inh,SRPK1,0%
same,%Inh,SRPK2,0%
same,%Inh,SRPK3,7%
same,%Inh,STK16,0%
same,%Inh,STK33,0%
same,%Inh,STK35,0%
same,%Inh,STK36,0%
same,%Inh,STK39,0%
same,%Inh,SYK,0%
same,%Inh,SgK110,0%
same,%Inh,TAK1,11%
same,%Inh,TAOK1,0%
NCCNS(=O)(=O)c1ccc(-c2ccnc3[nH]ccc23)cc1 [GSK977617],%Inh,SGK; 1 µM,45% and 33%
same,%Inh,SIK2; 1 µM,12% and 0%
same,%Inh,SIK; 1 µM,21% and 0%
same,%Inh,SLK; 1 µM,89% and 75%
same,%Inh,SNARK; 1 µM,89% and 82%
same,%Inh,SNRK; 1 µM,16% and 0%
same,%Inh,SRC; 1 µM,11% and 0%
same,%Inh,SRMS,0%
same,%Inh,SRPK1; 1 µM,87% and 65%
same,%Inh,SRPK2; 1 µM,6% and 0%
same,%Inh,SRPK3; 1 µM,67% and 37%
same,%Inh,STK16; 1 µM,80% and 68%
same,%Inh,STK33; 1 µM,85% and 71%
same,%Inh,STK35,0%
same,%Inh,STK36,0%
same,%Inh,STK39; 1 µM,0% and 13%
same,%Inh,SYK; 1 µM,32% and 15%
same,%Inh,SgK110,0%
same,%Inh,TAK1; 1 µM,75% and 65%
same,%Inh,TAOK1; 1 µM,54% and 40%
N#Cc1ccc(-c2cc(-c3c[nH]nc3-c3ccccn3)ccn2)cc1 [GW693028],%Inh,SGK,0%
same,%Inh,SIK2,0%
same,%Inh,SIK,0%
same,%Inh,SLK,6%
same,%Inh,SNARK,0%
same,%Inh,SNRK,0%
same,%Inh,SRC,0%
same,%Inh,SRMS,0%
same,%Inh,SRPK1,0%
same,%Inh,SRPK2,0%
same,%Inh,SRPK3,14%
same,%Inh,STK16,0%
same,%Inh,STK33,4%
same,%Inh,STK35,0%
same,%Inh,STK36,0%
same,%Inh,STK39,16%
same,%Inh,SYK,5%
same,%Inh,SgK110,5%
same,%Inh,TAK1,0%
same,%Inh,TAOK1,0%
CN(C1=C(c2ccccc2)C(=O)NC1=O)c1ccccc1 [SB-334860],%Inh,SGK,0%
same,%Inh,SIK2,5%
same,%Inh,SIK,7%
same,%Inh,SLK,10%
same,%Inh,SNARK,23%
same,%Inh,SNRK,0%
same,%Inh,SRC,5%
same,%Inh,SRMS,0%
same,%Inh,SRPK1,10%
same,%Inh,SRPK2,0%
same,%Inh,SRPK3,0%
same,%Inh,STK16,14%
same,%Inh,STK33,0%
same,%Inh,STK35,3%
same,%Inh,STK36,0%
same,%Inh,STK39,5%
same,%Inh,SYK,32%
same,%Inh,SgK110,0%
same,%Inh,TAK1,18%
same,%Inh,TAOK1,0%
